Here are results for 18 compounds from PubChem BioAssay (EPA / NIEHS).

A short description of assay [1]: CCTE_Padilla_ZF_Score.Craniofacial: CCTE's 144 Hour Post-fertilization zebrafish Assay Score for Craniofacial Malformation, Padilla Lab (AID 2284405). Put shortly:
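Wild-type zebrafish embryos (with chorions), one per well in 10% Hanks', were dosed at 6–8 hpf in sealed plates and kept at 26C. They were rinsed at 5 dpf. At 6 dpf two blinded assessors scored craniofacial malformations by brightfield stereomicroscopy.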

Assay [2] in a line: CCTE_Padilla_ZF_Score.Edema: CCTE's 144 Hour Post-fertilization zebrafish Assay Score for Edema Malformation, Padilla Lab (AID 2284406). Put shortly:
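Wild-type zebrafish embryos, one per well in Hanks' solution, dosed at 6-8 hpf, sealed and reared at 26C on a 14:10 h cycle; rinsed on 5 dpf. At 6 dpf, blinded assessors scored edema by stereomicroscopy.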

Assay [3] is described as follows: CCTE_Padilla_ZF_Score.Spine: CCTE's 144 Hour Post-fertilization zebrafish Assay Score for Spine Malformation, Padilla Lab (AID 2284407). An outline of the steps:
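Wild-type zebrafish embryos, one per well in Hanks' solution, dosed at 6–8 hpf in sealed plates at 26C, 14:10 h light:dark; rinsed at 5 dpf. Two blinded assessors scored spinal defects by stereomicroscopy at 6 dpf; fitted versus DMSO.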

Assay [4] can be described thus: CCTE_Padilla_ZF_Score.Swim_bladder: CCTE's 144 Hour Post-fertilization zebrafish Assay Score for Swim Bladder Malformation, Padilla Lab (AID 2284408). An outline of the steps: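 Wild-type zebrafish embryos, one per well in 10% Hanks', dosed at 6–8 hpf, sealed, reared at 26C and rinsed at 5 dpf. Blinded assessors scored uninflated swim bladder by stereomicroscopy at 6 dpf, relative to DMSO.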

Assay [5] is described as follows: CCTE_Padilla_ZF_Score.Position: CCTE's 144 Hour Post-fertilization zebrafish Assay Score for Position, Padilla Lab (AID 2284409). An outline of the steps: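 Wild-type zebrafish embryos (with chorions) exposed singly from 6–8 hpf in sealed wells of Hanks' solution at 26C, rinsed at 5 dpf. At 6 dpf, blinded assessors scored abnormal water-column position by brightfield stereomicroscopy, relative to DMSO.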

Assay [6] in a line: CCTE_Padilla_ZF_Score.Living: CCTE's 144 Hour Post-fertilization zebrafish Assay Score for Viability, Padilla Lab (AID 2284410).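 Also: larval death at 6 dpf judged by absent heartbeat or coagulation.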 Put shortly:
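Wild-type zebrafish embryos were exposed singly from 6–8 hpf in sealed wells of Hanks' solution at 26C, then rinsed at 5 dpf. At 6 dpf, blinded assessors scored mortality (no heartbeat or coagulation) by stereomicroscopy, fitted against DMSO.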

In the next assay the test system is SERPINA7 (gene 6906). The experiment in a line: CCTE_GLTED_hTBG: CCTE's human Thyroxine-binding Globulin (TBG) Inhibition Assay, Great Lakes Toxicology and Ecology Division (GLTED) Lab (AID 2284343; active = hit-call score of the fitted dose curve at least 0.9, where 1 is the maximum;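 also: active chemicals lower fluorescence versus DMSO baseline by displacing probe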). An outline of the steps:
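Measures how far test chemicals displace ANSA bound to purified human TBG. The read-out is fluorescence at 380 nm excitation and 475 nm emission, taken after 2 h of incubation.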

The test system of assay [7] is SRY-box transcription factor 17 (SOX17) Protein Expression, Deisenroth Lab, SOX17 (gene 64321). The experiment in a line: CCTE_Deisenroth_DEVTOX-GLR_legacy_Sox17: (Legacy) CCTE's DevTox GLR-Endo Assay Evaluation of SRY-box transcription factor 17 (SOX17) Protein Expression, Deisenroth Lab (AID 2284341). The following applies: actives raise or lower the signal. An outline of the steps:
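RUES2-GLR human pluripotent cells differentiated toward endoderm for 48 h, dosed twice at 24 h intervals (1 nM–200 uM, 10 points). Imaging gives % SOX17+ cells (intensity >5x BMAD above pluripotent control median); bidirectional fit versus 0.2% DMSO.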

The test system of assay [8] is SRY-box transcription factor 2 (SOX2) Protein Expression, Deisenroth Lab, SOX2 (gene 6657). As to the kind of experiment: CCTE_Deisenroth_DEVTOX-GLR_legacy_Sox2: (Legacy) CCTE's DevTox GLR-Endo Assay Evaluation of SRY-box transcription factor 2 (SOX2) Protein Expression, Deisenroth Lab (AID 2284346). An outline of the steps:
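hPSC RUES2-GLR, 384-well; 24 h seed → 48 h endoderm differentiation, 2 doses q24h, 1 nM–200 uM. Fix, nuclear dye, 5 fields/well. Sox2+ cells/cell count; cell positive if >5x BMAD over endoderm ctrl; gain direction vs DMSO.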

Assay [9] is described as follows: Tanguay_ZF_120hpf_MO24: Oregon State University Tanguay Lab 24 Hour Post-fertilization zebrafish Assay for Mortality (AID 2284389). An outline of the steps:
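Dechorionated wild-type zebrafish embryos, 1 per well, statically exposed from 6 hpf at 28C, 0.64% DMSO final. Mortality scored as binary present/absent at 24 hpf by brightfield microscopy, relative to DMSO.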

Assay [10] can be described thus: Tanguay_ZF_120hpf_DP24: Oregon State University Tanguay Lab 24 Hour Post-fertilization zebrafish Assay for Delayed Development (AID 2284390). An outline of the steps: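 Dechorionated 5D wild-type zebrafish embryos exposed statically from 6 hpf, one per well, 0.64% DMSO final, 28 C, sealed and dark. Developmental progression scored at 24 hpf by brightfield as binary present/absent; dead embryos excluded.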

Assay [11] in a line: Tanguay_ZF_120hpf_CRAN: Oregon State University Tanguay Lab 120 Hour Post-fertilization zebrafish Assay for Craniofacial Malformation (AID 2284397). Put shortly: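 Dechorionated Tropical 5D wild-type zebrafish embryos, one per well, were statically exposed from 6 to 120 hpf at 28C in 0.64% DMSO, with 5uM trimethyltin chloride as positive control. Craniofacial malformation was scored present/absent by brightfield microscopy, relative to DMSO.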

Assay [12] is described as follows: Tanguay_ZF_120hpf_AXIS: Oregon State University Tanguay Lab 120 Hour Post-fertilization zebrafish Assay for Axial Malformation (AID 2284398). An outline of the steps:
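Dechorionated 5D wild-type zebrafish embryos exposed statically, one per well, from 6 to 120 hpf at 28C, 0.64% DMSO. Axial malformation scored as present/absent by brightfield microscopy at 120 hpf; dead embryos not scored.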

The nature of assay [13]: Tanguay_ZF_120hpf_MORT: Oregon State University Tanguay Lab 120 Hour Post-fertilization zebrafish Assay for Mortality (AID 2284399). Put shortly: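 Dechorionated wild-type Tropical 5D zebrafish embryos, one per well from 6 hpf, static exposure to 120 hpf at 28C in sealed dark plates, 0.64% DMSO final. Mortality scored as binary by brightfield at 24 and 120 hpf.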
Assay [14] in a line: Tanguay_ZF_120hpf_EDEM: Oregon State University Tanguay Lab 120 Hour Post-fertilization zebrafish Assay for Edema Malformation (AID 2284400). An outline of the steps: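 Dechorionated Tropical 5D wild-type embryos, one per well, statically exposed from 6 to 120 hpf at 28C in 0.64% DMSO. Edema scored present/absent by brightfield microscopy at 120 hpf; dead embryos not scored; fit versus DMSO.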

The nature of assay [15]: Tanguay_ZF_120hpf_BRN: Oregon State University Tanguay Lab 120 Hour Post-fertilization zebrafish Assay for Brain Region Malformation (AID 2284402). An outline of the steps: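 Dechorionated wild-type Tropical 5D zebrafish embryos exposed statically from 6 to 120 hpf at 28C, one per well, 0.64% DMSO final. Brain malformation scored at 120 hpf by brightfield as present/absent; dead embryos not scored.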

Assay [16] can be described thus: Tanguay_ZF_120hpf_TCHR: Oregon State University Tanguay Lab 120 Hour Post-fertilization zebrafish Assay for Touch Responsive (AID 2284403). Put shortly: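 Dechorionated Tropical 5D wild-type zebrafish embryos, one per well from 6 hpf, were statically exposed to 120 hpf at 28 °C (0.64% DMSO). Touch response was scored present/absent at 120 hpf and not scored in dead larvae.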

A short description of assay [17]: Tanguay_ZF_120hpf_ANY: Oregon State University Tanguay Lab 120 Hour Post-fertilization zebrafish Assay for Any Mortality and Malformation (AID 2284404). Put shortly:
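Dechorionated Tropical 5D wild-type embryos, one per well from 6 hpf, static exposure in sealed, dark plates at 28C until 120 hpf, 0.64% DMSO final. Brightfield scoring of mortality and malformations as binary presence/absence, pooling 13 morphology endpoints.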

Assay [18] can be described thus: CCTE_Mundy_HCI_iCellGluta_NOG_NeuronCount: CCTE's Neurite Outgrowth Assay in iCellGluta cells for Neuron Count, Mundy Lab (AID 2284340; active = hit-call score of the fitted dose curve at least 0.9, where 1 is the maximum;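 also: cells fixed about 48 h after compound addition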). Put shortly: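 Neuron count read by automated high-content imaging of Hoechst 33342 and betaIII-tubulin/Alexa Fluor-488 labelling in human iPSC glutamatergic neurons. Activity fitted relative to DMSO.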
Assay [19] in a line: CCTE_Mundy_HCI_iCellGluta_NOG_NeuriteCount: CCTE's Neurite Outgrowth Assay in iCellGluta cells for Neurite Count, Mundy Lab (AID 2284342; active = hit-call score of the fitted dose curve at least 0.9, where 1 is the maximum;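 also: chemical exposure about 48 hours starting 2 hours after plating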).

Each structure is given as a SMILES string. Results filed as inconclusive are left out. Activity calls are given as the source filed them. The calls were made as follows, unless noted: active = hit-call score of the fitted dose curve at least 0.9, where 1 is the maximum; inactive = score below 0.9.

Consider `O=C(OC(=O)C(F)(F)C(F)(F)F)C(F)(F)C(F)(F)F`, for which the call in [1], in assay [2], in assay [3], in assay [4], in assay [5] and in [6] was inactive.

For `CCCCc1ccc2ccccc2c1S(=O)(=O)O`, the AC50 in the assay on SERPINA7 (gene 6906) is 22 µM (active).

For the compound `FC(F)=C(F)C(F)(F)C(F)(F)C(F)(F)C(F)F`, the call in assay [1], in [2], in assay [3], in assay [4], in [5] and in assay [6] was inactive.

`FCOC(C(F)(F)F)C(F)(F)F`: the call in assay [1], in [2], in [3], in [4], in assay [5] and in [6] was inactive.

As to `CC(=O)Nc1ccc(O)cc1`, the compound was classed as inactive in assay [7] and in assay [8].

With `FC(F)(F)C1(F)C(F)(F)C(F)(F)C(F)(F)C1(F)F`, the compound was classed as inactive in assay [1], in [2], in [3], in assay [4], in assay [5] and in assay [6].

On to `FC(F)(F)N1C(F)(F)C(F)(F)OC(F)(F)C1(F)F`, for which the outcome in assay [1], in assay [2], in assay [3], in assay [4], in assay [5] and in [6] was inactive.

For the compound `O=C(O)CCC(F)(F)C(F)(F)C(F)(F)C(F)(F)C(F)(F)F`, the compound was called inactive in [9], in assay [10], in [11], in assay [12], in assay [13] and in [14]. Moreover, the result in [15], in assay [16], in assay [17], in [1] and in assay [3] was inactive. The AC50 was 10.7 µM (active) in assay [2], 10.9 µM (active) in assay [4], 10.7 µM (active) in assay [5] and 28.3 µM (active) in assay [6].

In the case of `O=C(O)C(F)(F)OC(F)(F)C(F)(F)OC(F)(F)C(F)(F)OC(F)(F)C(F)(F)C(F)(F)C(F)(F)F`, the AC50 in the assay with SERPINA7 (gene 6906) is 20.8 µM (active); in assay [13], 51.1 µM (active); in assay [17] it was 34.4 µM (active); in [2], 3.21 µM (active); in assay [4], 3.2 µM (active); in [5], 8.31 µM (active). Further, in [6], the AC50 is 8.88 µM (active). For the same compound, the compound was called inactive in assay [9], in assay [10], in assay [11], in assay [12], in assay [14] and in assay [15]. Moreover, the outcome in assay [16], in [1] and in assay [3] was inactive.

Take `COc1cc([N+](=O)[O-])ccc1N`: the AC50 in the assay on SERPINA7 (gene 6906) is 37 µM (active).

As for `C=CC(=O)OCCC(F)(F)C(F)(F)C(F)(F)C(F)(F)C(F)(F)C(F)(F)C(F)(F)C(F)(F)F`, the compound was called inactive in assay [18], in assay [19], in assay [9], in assay [10], in assay [11] and in [12]. In addition, the result in [13], in assay [14], in assay [15], in [16], in [17] and in assay [1] was inactive. Moreover, the compound was called inactive in assay [2], in assay [3], in assay [4], in assay [5] and in [6].

In the case of `CCCCCCCCCCCCOC(=O)c1cc(O)c(O)c(O)c1`, the AC50 in the assay on SERPINA7 (gene 6906) was 4.45 µM (active).

For the compound `CN(Cc1cnc2nc(N)nc(N)c2n1)c1ccc(C(=O)N[C@@H](CCC(=O)O)C(=O)O)cc1`, in assay [7], the compound was classed as inactive. Further, the AC50 in assay [8] was 0.0109 µM (active).

For the compound `NC(C(F)(F)F)C(F)(F)F`, the outcome in [1], in assay [2], in assay [3], in assay [4], in assay [5] and in [6] was inactive.

`O=C(CC(=O)C(F)(F)C(F)(F)C(F)(F)F)c1cccs1`: the outcome in assay [19], in assay [9], in [10], in assay [11], in assay [12] and in assay [13] was inactive. Also, the result in [15], in [16], in assay [1], in assay [2], in assay [3] and in assay [5] was inactive. In addition, the concentration at half-maximal activity (AC50) in the assay with SERPINA7 (gene 6906) was 14.1 µM (active); in assay [14], 65.8 µM (active); in assay [17], 67.7 µM (active); in assay [4], 2.41 µM (active); in assay [6] it was 7.34 µM (active).

For `CN(C)CCOC(c1ccccc1)c1ccccc1`, the concentration at half-maximal activity (AC50) in assay [7] is 58.1 µM (active); in assay [8], 100 µM (active).

For the compound `Cc1[nH]nc2c1N=C(c1ccccc1Cl)c1cc([N+](=O)[O-])ccc1N2`, in the assay with SERPINA7 (gene 6906), the AC50 was 0.482 µM (active).

For the compound `FC(F)(F)C1(F)C(F)(F)C(F)(F)C(F)(F)C(F)(C(F)(F)F)C1(F)F` (configuration not stated), the outcome in assay [1], in [2], in assay [3], in assay [4], in assay [5] and in assay [6] was inactive.

For orientation: AC50 means the midpoint of the concentration-response curve, whichever way the signal moves.
